# Bioassay records (PubChem)
# This is a sample that favours compounds with a hit; in the whole collection about 1% have one here.
# DUSP1 inh: MKP-1 phosphatase inhibitors, primary screen, biochemical, in vitro. Dual specificity protein phosphatase 1 (Homo sapiens), P28562. recombinant MKP-1, OMFP hydrolysis fluorescence. inhibition, %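 (compounds tested at a single concentration somewhere between 10 and 100 µM)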. 0.15% of 65,000 active;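 active = inhibition above about 50%, limit read from the data; inconclusive = inhibition over screen mean plus 3 SD, below that limit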
# SKBR3 24h inh: SK-BR-3 proliferation inhibitors, primary screen, cell-based, human, 24 h; viability, % at 10 µM; AID 847, 2007; 0.47% of 41,000 active; SK-BR-3 viability, CellTiter-Glo ATP luminescence; stronger effect = lower value;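 active = viability at or below the median of all test compounds minus 3 SD, in both replicates if run twice, cut at about 45% in these data; inconclusive = duplicate replicates that disagree with each other; inactive = viability above that cutoff in every replicate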
# Hsp90 block: tumor Hsp90 inhibitors, primary screen, cell lysate, fluorescence polarization, NCI-N417 lysate | Cy3B-geldanamycin FP displacement | inhibition, % at 30 µM | 0.35% of 64,000 active | AID 429, 2006;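 active = inhibition above 50%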
# WNV protease inh: inhibitors of WNV NS2B-NS3 protease, primary screen, biochemical, fluorogenic substrate | Genome polyprotein (West Nile virus), P06935 | fluorogenic substrate Ex360/Em465; stronger effect = lower value | z-score (test concentration not listed) | AID 577, 2007 | 0.18% of 65,000 active; in the data active = z-score below about -3
# Target sequence (P06935 1371-1501 limits assumed): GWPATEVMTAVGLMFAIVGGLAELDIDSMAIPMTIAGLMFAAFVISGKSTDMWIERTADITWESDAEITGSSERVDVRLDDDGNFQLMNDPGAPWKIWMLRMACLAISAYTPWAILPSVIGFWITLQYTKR
# Target sequence (P06935 1502-1679 limits assumed): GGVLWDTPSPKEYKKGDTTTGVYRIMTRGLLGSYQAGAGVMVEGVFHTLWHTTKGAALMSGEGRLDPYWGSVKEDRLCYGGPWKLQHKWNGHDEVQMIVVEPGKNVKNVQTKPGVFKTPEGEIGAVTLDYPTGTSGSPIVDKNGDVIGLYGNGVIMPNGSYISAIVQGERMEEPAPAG
# Cdc25B inh: inhibitors of Cdc25B phosphatase catalytic domain, primary screen, biochemical, OMFP fluorescence; 0.1% of 65,000 active; M-phase inducer phosphatase 2 (Homo sapiens), P30305; inhibition, %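 (compounds tested at 10 µM final in the well)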; recombinant Cdc25B, OMFP fluorescence Ex485/Em525; in the data active = inhibition above about 50%
# Numbers stand for hits; i = inactive; ? = inconclusive; nt = no result shown.
SMILES,DUSP1 inh,SKBR3 24h inh,Hsp90 block,WNV protease inh,Cdc25B inh
COCCN(CCOC)S(=O)(=O)c1ccc(C(=O)Nc2nc(C)c(C(C)=O)s2)cc1,i,i,i,i,i
CCn1c(SCC(=O)c2ccc(O)c(O)c2)nnc1-c1ccccc1OC,i,i,67.1,i,i
O=C(O)CCN1C(=O)c2ccccc2C1=O,i,i,i,i,i
CC(C)n1c(-c2cccnc2)nc2cnccc21,i,i,i,-9.37,i
CC(NC(=O)c1ccc2c(c1)OCO2)C1CCCO1 (stereo not given),56.0,i,nt,i,i
COC(=O)c1[nH]c2ccc(Cl)cc2c1NC(=O)C1CC1,i,i,i,i,84
Cc1cc(NC(=O)CCCOc2ccc(Cl)cc2Cl)no1,i,i,i,i,64
COc1ccc(N=CC2=C(O)CC(C)(C)CC2=O)cc1,i,i,i,i,i
Cc1oc(-c2cccc(Cl)c2)nc1CN1CCCC(C(=O)NC(C)c2ccc3c(c2)OCCO3)C1 (stereo not given),i,nt,i,i,i
CCCNC(=O)C1CC(=O)N(c2ccc(OCC(=O)Nc3cc(C)cc(C)c3)cc2)C1 (stereo not given),i,nt,i,i,i
Nc1cc(OC(=O)c2ccco2)nn1S(=O)(=O)c1ccc(F)cc1,i,nt,i,-11,i
Cc1occc1C(=O)NC(C)C1CCCO1 (stereo not given),i,i,i,i,i
Cc1nc2ccccc2c(=O)n1NCc1cc(Br)cs1,i,i,i,i,i
Cc1onc(-c2ccccc2Cl)c1C(=O)Nc1ccc(-n2nncc2C(C)(C)C)cc1,i,nt,i,i,66
CC(C)C[C@H](N)CSSC[C@@H](N)CC(C)C,nt,nt,i,nt,nt
CC1=C(C#N)C(=O)OC(C)(C)C1,i,i,i,-8.2,i
COc1ccc2c(c1)c1c(C)c3cnccc3c(C)c1n2CCCN,nt,nt,i,nt,nt
CCCC12CN3CC(C)(CN(C1)C31CCCCC1)C2=O,i,nt,i,i,i
N#C/C=C1/NC(=O)c2ccccc2S1,i,nt,i,i,i
O=C(NCc1ccc2c(c1)OCO2)C1CCCN1C(=O)Nc1cccc(Cl)c1 (stereo not given),i,34,i,i,i
COCCn1c(SCC(=O)OC(C)C)nnc1-c1ccccc1,i,i,i,i,i
CC1CN(Cc2nc3c(c(=O)n(C)c(=O)n3C)n2Cc2ccc(Cl)cc2)CC(C)O1 (stereo not given),i,nt,i,i,i
O=C(CN1CCN(C(=O)c2c(F)cccc2F)CC1)Nc1ccccc1F,i,nt,i,i,i
O=C(NCCCn1ccnc1)c1noc2c1CCc1ccccc1-2,i,i,63,i,i
CCOCCCNC(=O)C(NC(=O)CC1NC(=O)NC1=O)c1ccc(Cl)cc1 (stereo not given),i,44,nt,i,i
SMILES,DUSP1 inh,SKBR3 24h inh,Hsp90 block,WNV protease inh,Cdc25B inh
COC(=O)c1cc(NS(=O)(=O)c2ccc3c(c2)CCC(=O)N3)cc(C(=O)OC)c1,i,i,i,i,i
COc1cccc(NC(=O)CSc2nc3n[nH]c(C)c3c(=N)n2-c2cccc(OC)c2)c1,?,i,i,-3.1,i
Cc1nn(-c2ccccc2)c(C)c1C(=O)OCC(=O)c1c(N)n(CC(C)C)c(=O)n(C)c1=O,i,nt,i,i,i
Cn1c(CNC(=O)Nc2cccc(Cl)c2)nnc1SCc1ccccc1,i,i,i,i,i
N=c1sccn1CC(=O)Nc1ccccc1-c1ccccc1,i,33,nt,i,i
O=C(O)/C(=C1/OC(=O)c2ccccc21)c1ccccc1,i,i,i,i,i
CCn1c(CNc2cccc(Cl)c2)nnc1SCc1ccccc1,i,37.4,i,i,i
CCn1c(O)c(C=NCCN2CCOCC2)sc1=S,i,i,i,-4.55,i
CN1CCC2(CCN3CCc4c(oc5ccccc45)C3C2)N(C)C1=O (stereo not given),nt,nt,i,nt,nt
CCc1cc(-c2[nH]ncc2-c2ccc3c(c2)OCO3)c(O)cc1O,i,nt,95.8,i,i
COc1cccc(-c2nc(CS(=O)CC(=O)NCc3ccccc3)c(C)o2)c1 (stereo not given),i,nt,i,i,i
COc1ccc(-c2cn3c(C)c(C(=O)Nc4cccc(C)n4)sc3n2)cc1,51.1,nt,i,i,i
CNC(=O)c1ccccc1NC(=O)c1cccc(S(=O)(=O)N2CCC(C)CC2)c1,i,43,i,i,i
CCN(Cc1ccccc1)C(=O)c1ccccc1C,i,nt,i,-3.46,i
CCOC(=O)CSc1nnc(CNC(=O)c2cccs2)n1-c1cc(C)ccc1C,i,i,i,i,i
COc1cccc(NC(=O)CSc2nnc(-c3cc(-c4ccccn4)nc4ccccc34)o2)c1,i,nt,i,i,i
CC(C)NC[C@H](O)c1ccc(O)c(O)c1,nt,nt,i,nt,nt
CCOC(=O)c1c(C)n(C)c2ccc(OC)c(NC(=O)CN3CCCCC3)c12,i,i,i,-3.4,i
O=C(NC1=NCCS1)c1ccc(OCC2CCCO2)cc1 (stereo not given),i,nt,i,i,54.9
COc1cc(NS(=O)(=O)c2ccc(F)c(C#N)c2)c2ncccc2c1,nt,nt,i,nt,nt
COc1ccc(-c2nc(CSCC(=O)N3CCN(C4CCCCC4)CC3)c(C)o2)cc1OC,i,nt,i,i,i
Oc1ccccc1O,nt,nt,52,nt,nt
COc1cccc(CNC(=O)C2CCN(S(=O)(=O)c3ccc(F)cc3)CC2)c1,i,i,i,i,i
COc1ccc(NC(=O)C(F)(OC)C(F)(F)F)c(OC)c1 (stereo not given),i,41.4,i,i,i
CCOc1ccc(-c2nc(-c3ccccc3)no2)cc1OCC,i,nt,i,i,i
SMILES,DUSP1 inh,SKBR3 24h inh,Hsp90 block,WNV protease inh,Cdc25B inh
CCOC(=O)C1=C(C)OC(N)=C(C(=O)OCC)C1c1ccncc1 (stereo not given),i,nt,i,i,i
CCN(CC)CCCN1C(=O)C(O)=C(C(=O)c2cccs2)C1c1ccccn1 (stereo not given),i,i,i,i,i
CC(C)n1cc(/C=C(\C#N)S(=O)(=O)c2ccccc2)c2ccccc21,i,i,i,i,i
CCOC(=O)c1cnc(SCc2ccc(C)cc2)nc1N,i,i,i,i,i
COc1cc(OC)cc(-c2nnc(SCC(=O)N(C(C)C)C(C)C)o2)c1,i,39.2,i,i,i
COc1ccccc1C1CC(c2ccccc2)Nc2ncnn21 (stereo not given),i,i,i,i,i
Fc1ccccc1Cn1nnc2c(-n3ccnc3)ncnc21,i,i,i,i,i
O=C(c1ccc2c(c1)OCO2)N(c1ccc(Cl)cc1)C1C=CS(=O)(=O)C1 (stereo not given),i,nt,i,i,i
NC[C@@H]1O[C@H](C23CC4CC(CC(C4)C2)C3)Cc2c1ccc(O)c2O,nt,nt,78,nt,nt
Nc1nc(Cl)nc2c1ncn2[C@@H]1O[C@H](CO)[C@H](O)C1O (stereo not given in full),nt,nt,i,nt,nt
c1ccc(SCc2nc(-c3ccncc3)no2)cc1,74,i,i,i,i
